Where a name gives a salt, the structure may show the parent alone. A number with no mark means an inactive call. No rule for the calls is given here. Residues, ends and D or L forms follow the SMILES beside them. *: point of attachment. Tfa = O=C(C(F)(F)F)*
The molecules below were run on Aerobactin synthetase IucA (Klebsiella pneumoniae hvKP1) (assay: Biochemical IucA enzyme inhibition primary screen of the Spectrum library (AID 1346200;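 also: 100% = wells without compound and 0% = wells lacking enzyme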)). Details: malachite green pyrophosphate, A620, at 8 µM, stronger effect = lower value.

Row | SMILES | activity remaining
1 | CCCCCCCCCCCCCCCCOP(=O)([O-])OCC[N+](C)(C)C | 128%
2 | Cc1cccc(C(=O)O)c1O | 91.3%
3 | CNCC[C@H](Oc1cccc2ccccc12)c1cccs1 | 114%
4 | CC(C)=CCOc1cc2oc(=O)ccc2cc1O | 109%
5 | O=c1[nH]c(=O)n(C2C[C@H](O)[C@@H](CO)O2)cc1C(F)(F)F (stereo not given in full) | 108%
6 | COc1ccc2c(c1)OC1(O)COc3cc(OC)c(OC)cc3C1=C2 (stereo not given) | 107%
7 | COC1C(O)C(O)C(O)[C@@H](O)C1O (stereo not given in full) | 106%
8 | CCCN(CCC)S(=O)(=O)c1ccc(C(=O)O)cc1 | 93.6%
9 | O=C1NS(=O)(=O)c2ccccc21 | 102%
10 | CC1CCc2cc(F)cc3c(=O)c(C(=O)O)cn1c23 (stereo not given) | 119%
11 | COc1ccc(CCC(=O)c2c(O)cc(O[C@@H]3O[C@H](CO)C(O)[C@H](O)C3O[C@@H]3O[C@@H](C)[C@H](O)[C@@H](O)[C@H]3O)cc2O)cc1O (stereo not given in full) | 109%
12 | COC(=O)c1c(C)c2c(c(C)c1O)OC(=O)c1c(C)c(Cl)c(O)c(Cl)c1O2 | 111%
13 | CCOC(=O)c1ccc(O)cc1 | 114%
14 | Cc1cc(O)c(C)c(O)c1C(=O)O | 121%
15 | Nc1ccc(S(=O)(=O)NC(=O)c2ccccc2)cc1 | 109%
16 | CC(C)C(NC(=O)C(Cc1ccc(O)cc1)NC(=O)C(NC(=O)C(F)(F)F)C(C)C)C(=O)O (stereo not drawn) (Tfa-Val-Tyr-Val-OH; configuration not given here) | 105%
17 | COC(=O)C1=CO[C@@H](C)[C@@H]2CN3CC[C@@]4(C(=O)Nc5ccccc54)[C@H]3CC12 (stereo not given in full) | 101%
18 | O=c1c(O)c(-c2ccc(O)c(O)c2)oc2cc(O)ccc12 | 101%
19 | COc1cc(O)c2c(=O)cc(C)oc2c1CC=C(C)C | 83.4%
20 | CO[C@@]12[C@@H]3NC3CN1C1=C(C(=O)C(N)=C(C)C1=O)[C@@H]2COC(N)=O (stereo not given in full) | 95.4%

Row | SMILES | activity remaining
21 | O=C(/C=C(\O)c1ccccc1)c1ccccc1O | 120%
22 | C=C1CCC(C2CC(=O)OC2=O)C(=O)CCC2C1CC2(C)C (stereo not given) | 111%
23 | O=C1C=CC(=O)c2c(O)c(Cl)c(Cl)c(O)c21 | 109%
24 | CC1(C)CCC[C@@]2(C)C1[C@@H](O)C[C@]1(C)C2CC[C@@H]2[C@@]3(C)CC[C@H](C(C)(C)O)[C@@H]3CC[C@@]21C (stereo not given in full) | 99.1%
25 | COC(=O)[C@@H]1OC(=O)C2OC23[C@@]1(C)CCC1[C@]2(C)C(C[C@H](O)[C@]13C)C(C)(C)[C@H](OC(C)=O)C[C@@H]2OC(C)=O (stereo not given in full) | 111%
26 | O=c1c(O)c(-c2ccccc2)oc2ccc3occc3c12 | 104%
27 | CC(=O)c1ccc[nH]1 | 98.2%
28 | Cc1ccc(C(=O)c2ccc(CC(=O)O)n2C)cc1 | 120%
29 | Nc1ccc(S(=O)(=O)Nc2cnc3ccccc3n2)cc1 | 123%
30 | O=C(OOC(=O)c1ccccc1)c1ccccc1 | 113%
31 | COc1ccc(-c2cc(C(F)F)nn2-c2ccc(S(N)(=O)=O)cc2)cc1F | 123%
32 | COc1cc([C@@H]2c3cc4c(cc3[C@H](O)[C@H]3COC(=O)[C@@H]23)OCO4)cc(OC)c1OC | 82.7%
33 | CC(=O)O[C@H]1CCC2(C)C3=C(CCC2C1(C)C)[C@@]1(C)CC[C@@H](C(C)CCC=C(C)C)[C@]1(C)CC3 (stereo not given in full) | 109%
34 | C/C=C/c1ccc(OC)cc1 | 98.6%
35 | CCCCC1(COC(=O)CCC(=O)O)C(=O)N(c2ccccc2)N(c2ccccc2)C1=O | 110%
36 | CC(=O)CC(c1ccccc1)c1c(O)c2ccccc2oc1=O (stereo not given) | 118%
37 | C[C@]12C=CC(=O)C=C1CCC1C2[C@@H](O)C[C@@]2(C)C1CC[C@]2(O)C(=O)CO (stereo not given in full) | 119%
38 | CC1(C)C(=O)C=C[C@@]2(C)C1C=C[C@]1(C)C2CC[C@@]2(C)[C@H](c3ccoc3)OC(=O)C3OC321 (stereo not given in full) | 102%
39 | COc1cc2ccc(=O)oc2c(OC)c1OC | 124%
40 | NS(=O)(=O)c1cc2c(cc1C(F)(F)F)NC(Cc1ccccc1)NS2(=O)=O (stereo not given) | 98.7%
